These results are taken from PubChem BioAssay (NCI).

The panel holds about 83,000 compounds, 20% with a hit somewhere; the sample as a whole holds those more often.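 Values shown are percent growth following 48 h exposure of cells in 96-well plates to a single concentration of compound; below 10 was considered active.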 A number with no mark means an inactive call. Active and inactive are the calls of the source.

The subject of the first assay is T-47D breast. The experiment in a line: NCI-60 one-dose screen, 48 h (100 = growth as untreated, 0 = no growth, -100 = all killed). Particulars: 10 µM unless noted.
As to `C#C[C@]1(O)CC[C@H]2[C@@H]3CC=C4c5sc(NCc6ccccc6)nc5CC[C@]4(C)[C@H]3CC[C@@]21C`, the growth is 65.8%. With `Clc1ccc(CSc2nnc(-c3ccc(Cl)cc3)n2-c2ccccc2)cc1`, the growth was 80.9%.

Turning to `Cc1ccc(C(=O)CSc2nc3ccccc3c(=O)n2C)cc1`, the growth was 76.2%.

Regarding `CCn1c2ccc(/C=N/N(C)S(=O)(=O)CCN(C)C)cc2c2cc(/C=N/N(C)S(=O)(=O)CCN(C)C)ccc21`, the growth is 88.6%. On to `CN1CCN(c2ccc(Nc3nc(NCCCNS(=O)(=O)c4ccc(Cl)cc4)c4sccc4n3)cc2)CC1`, for which the growth is 11.6%. The same measure, in the same setting: to `CCCCCCCCCCCC(=O)NC(C)(C)C(=O)N1CCCC1C(=O)NC(C)(C)C(=O)NC(C)(C)C(=O)N1CCCC1C(=O)NC(C)(C)C(=O)NC(C)(C)C(=O)N1CCCC1C(=O)NC(C)C(=O)NCCC(=O)NC(C)C(=O)NC(C)(C)C(=O)NC(C)(C)C(=O)NC(C)(C)C(=O)NCCC(=O)NC(C)(C)C(=O)NC(C)(C)C(=O)NC(C)(C)C(=O)NC(C)C(=O)NCCC(=O)O` (configuration not stated) belongs -64.3% (active); to `O=C(CCCCCCN1CC(=O)N2[C@@H](c3ccc(Cl)s3)c3[nH]c4ccccc4c3C[C@H]2C1=O)NO`, 27.5%. For `Clc1cccc(/C=N/Nc2nc(N/N=C/c3cccc(Cl)c3)nc(N3CCCCC3)n2)c1`, the growth is 76%. Still for that read-out and setting: to `COc1ccc(Cn2cc(C#N)c(N)c2C(C)=O)cc1` belongs 96.8%. Same read-out and setting: for `C#Cc1nc(/C=C\CCCCCCC(=O)NO)cs1` the value was 42.3%. The same measure, in the same setting: to `CC1(C)CC[C@]2(C(=O)O)CC[C@]3(C)C(=CC[C@@H]4[C@@]5(C)CC[C@H](NOCCCN)C(C)(C)[C@@H]5CC[C@]43C)[C@@H]2C1` belongs 73.1%; to `CCC(=C(c1ccc(OCCN2CCCCCC2)cc1)c1ccc(OCCN2CCCCCC2)cc1)c1ccc(Cl)cc1`, 27.1%.

On to `O=C(/C=C/c1ccccc1)c1cccc(O)c1`, for which the growth was 97.8%.

As for `O=C(/C=C/c1cccc(F)c1)c1cccc(OCCCOc2cccc(C(=O)/C=C/c3cccc(F)c3)c2)c1`, the growth is 69.8%.

Turning to `Brc1ccc2[nH]cc(-c3nn4cc(-c5nccs5)nc4s3)c2c1`, the growth is 29.7%.

In the case of `CN1CCN(c2ccc(Nc3nc(NCCCNS(=O)(=O)c4ccc(F)cc4)c4sccc4n3)cc2)CC1`, the growth is 29.8%. The same measure, in the same setting: for `N#Cc1c(-c2cccs2)cc(-c2cnccn2)nc1SCC(=O)N/N=C/c1ccncc1` the value was 101%; for `CN(C)c1ccc(-c2cc(-c3c[nH]c4ccccc34)nc(N)c2C#N)cc1`, 39.9%; for `O=C(CSc1nc2ccccc2c(=O)n1-c1ccccc1)N/N=C/c1ccc(Oc2ccc(Br)cc2)cc1`, 82.4%. For `CCc1cc(O)ccc1Nc1cc(-c2ccc(-n3cccn3)cc2)[nH]n1`, the growth is 35.7%. Take `C#C[C@]1(O)CC[C@H]2[C@@H]3CC=C4c5sc(N(C)c6ccccc6)nc5CC[C@]4(C)[C@H]3CC[C@@]21C`: the growth is 75.2%. With `COc1cc(C(C)=C(c2ccc(OCCN(C)C)cc2)c2ccc(OCCN(C)C)cc2)ccc1F`, the growth is 93.4%. Consider `C#CCN(C)CCCOc1ccc(NCc2ccc(C(=O)NO)cc2)cc1Cl`, for which the growth is 0.446% (active).

`CSc1ccc(C(=NNS(=O)(=O)c2ccc(C)cc2)c2ccc(Cl)cc2)cc1`: the growth was 89.7%. On to `Clc1ccc2[nH]cc(-c3nn4cc(-c5cccnc5)nc4s3)c2c1`, for which the growth was 71.5%.

As for `COc1ccc(/C=N/NC(=O)CSc2nc(-c3cnccn3)cc(-c3cccs3)c2C#N)cc1OC`, the growth is 93.9%. For the molecule `N#Cc1cnc2ccc(-c3cnc4n[nH]nc4c3)cc2c1N1CCc2cc(F)c(Cl)cc21`, the growth is 1.2% (active).

A further assay deals with BT-549 breast. Described as above. Particulars: 10 µM unless noted.
`CCOC(=O)c1cnc2c(-c3ccc(Cl)c(Cl)c3)cnn2c1`: the growth is 26.5%.

For `CCCc1[nH]c(-c2cc(N)ccc2Cl)c2c1C(=O)CCCC2`, the growth is 111%. Consider `O=C(Nc1ccc(N=Cc2c(O)[nH]c3ccccc23)cc1)Nc1ccc(S(=O)(=O)Nc2ncccn2)cc1`, for which the growth was 103%. Take `Cc1ccc(NC(=O)Nc2nc3ccc([N+](=O)[O-])cc3s2)cc1`: the growth is -9.82% (active).

For the molecule `COc1ccc(C2C(C#N)=C(/N=C/c3ccc(Cl)cc3)Oc3c2sc2c(C)cccc32)cc1` (configuration not stated), the growth is 49.5%.

`Cc1ccc2c(n1)C(=O)C(Cl)=C(Nc1ccc(C(F)(F)F)cc1)C2=O`: the growth was 130%. Take `Brc1cc(-c2cc(-c3ccc4c(c3)OCCO4)[nH]n2)cs1`: the growth is 66%.

`CN(C)c1cccc2c(S(=O)(=O)Nc3cccc(-c4csc(NC(=O)CCCCCN5CCN(CCO)CC5)n4)c3)cccc12`: the growth was 87.5%. Same read-out and setting: to `CC1=C(C)C(=O)C(Nc2cccc(C(=O)OC(C)(C)C)c2)=CC1=O` belongs 82.6%. The same measure, in the same setting: for `C=C(C)[C@@H]1CC[C@]2(C(=O)O)CC[C@]3(C)[C@H](CC[C@@H]4[C@@]5(C)C/C(=C/c6ccccn6)C(=O)C(C)(C)[C@@H]5CC[C@]43C)[C@@H]12` the value was 45.8%.

For `Nc1ccc(Nc2ncnc3sc4c(c23)CCN(Cc2ccccc2)C4)cc1`, the growth is 101%. Still for that read-out and setting: for `Cc1ccsc1[C@H]1c2[nH]c3ccccc3c2C[C@H]2C(=O)N(CCCCCCC(=O)NO)CC(=O)N12` the value was 106%.

With `C=C(C)[C@@H]1CC[C@]2(COCCCNCCCN)CC[C@]3(C)[C@H](CC[C@@H]4[C@@]5(C)CC[C@H](O)C(C)(C)[C@@H]5CC[C@]43C)[C@@H]12`, the growth was -77.4% (active). Regarding `C#C[C@]1(O)CC[C@H]2[C@@H]3CC=C4c5sc(NCc6ccccc6)nc5CC[C@]4(C)[C@H]3CC[C@@]21C`, the growth was 18.2%.

As for `Clc1ccc(CSc2nnc(-c3ccc(Cl)cc3)n2-c2ccccc2)cc1`, the growth was 58.6%. On the same count and under the same terms, for `Cc1ccc(C(=O)CSc2nc3ccccc3c(=O)n2C)cc1` the value was 96.1%; for `CCn1c2ccc(/C=N/N(C)S(=O)(=O)CCN(C)C)cc2c2cc(/C=N/N(C)S(=O)(=O)CCN(C)C)ccc21`, 72.4%.

Take `CN1CCN(c2ccc(Nc3nc(NCCCNS(=O)(=O)c4ccc(Cl)cc4)c4sccc4n3)cc2)CC1`: the growth was -70.2% (active).

For `CCCCCCCCCCCC(=O)NC(C)(C)C(=O)N1CCCC1C(=O)NC(C)(C)C(=O)NC(C)(C)C(=O)N1CCCC1C(=O)NC(C)(C)C(=O)NC(C)(C)C(=O)N1CCCC1C(=O)NC(C)C(=O)NCCC(=O)NC(C)C(=O)NC(C)(C)C(=O)NC(C)(C)C(=O)NC(C)(C)C(=O)NCCC(=O)NC(C)(C)C(=O)NC(C)(C)C(=O)NC(C)(C)C(=O)NC(C)C(=O)NCCC(=O)O` (configuration not stated), the growth is -97.1% (active). As for `O=C(CCCCCCN1CC(=O)N2[C@@H](c3ccc(Cl)s3)c3[nH]c4ccccc4c3C[C@H]2C1=O)NO`, the growth was 85.7%. Still for that read-out and setting: for `Clc1cccc(/C=N/Nc2nc(N/N=C/c3cccc(Cl)c3)nc(N3CCCCC3)n2)c1` the value was 94.9%; for `COc1ccc(Cn2cc(C#N)c(N)c2C(C)=O)cc1`, 114%; for `C#Cc1nc(/C=C\CCCCCCC(=O)NO)cs1`, 87.5%. Consider `CC1(C)CC[C@]2(C(=O)O)CC[C@]3(C)C(=CC[C@@H]4[C@@]5(C)CC[C@H](NOCCCN)C(C)(C)[C@@H]5CC[C@]43C)[C@@H]2C1`, for which the growth was 80%. The same measure, in the same setting: for `CCC(=C(c1ccc(OCCN2CCCCCC2)cc1)c1ccc(OCCN2CCCCCC2)cc1)c1ccc(Cl)cc1` the value was 86.2%. Turning to `O=C(/C=C/c1ccccc1)c1cccc(O)c1`, the growth is 95.4%.

On to `O=C(/C=C/c1cccc(F)c1)c1cccc(OCCCOc2cccc(C(=O)/C=C/c3cccc(F)c3)c2)c1`, for which the growth is 72.1%. As to `Brc1ccc2[nH]cc(-c3nn4cc(-c5nccs5)nc4s3)c2c1`, the growth is 62.6%. In the case of `CN1CCN(c2ccc(Nc3nc(NCCCNS(=O)(=O)c4ccc(F)cc4)c4sccc4n3)cc2)CC1`, the growth was 65.9%. For `N#Cc1c(-c2cccs2)cc(-c2cnccn2)nc1SCC(=O)N/N=C/c1ccncc1`, the growth was 113%. Turning to `CN(C)c1ccc(-c2cc(-c3c[nH]c4ccccc34)nc(N)c2C#N)cc1`, the growth is 27.8%.

Take `O=C(CSc1nc2ccccc2c(=O)n1-c1ccccc1)N/N=C/c1ccc(Oc2ccc(Br)cc2)cc1`: the growth is 73.1%.

In the case of `CCc1cc(O)ccc1Nc1cc(-c2ccc(-n3cccn3)cc2)[nH]n1`, the growth is 85.7%. Consider `C#C[C@]1(O)CC[C@H]2[C@@H]3CC=C4c5sc(N(C)c6ccccc6)nc5CC[C@]4(C)[C@H]3CC[C@@]21C`, for which the growth was 74.6%. Still for that read-out and setting: to `COc1cc(C(C)=C(c2ccc(OCCN(C)C)cc2)c2ccc(OCCN(C)C)cc2)ccc1F` belongs 107%; to `C#CCN(C)CCCOc1ccc(NCc2ccc(C(=O)NO)cc2)cc1Cl`, 75.4%; to `CSc1ccc(C(=NNS(=O)(=O)c2ccc(C)cc2)c2ccc(Cl)cc2)cc1`, 118%.

Turning to `Clc1ccc2[nH]cc(-c3nn4cc(-c5cccnc5)nc4s3)c2c1`, the growth is 110%. `COc1ccc(/C=N/NC(=O)CSc2nc(-c3cnccn3)cc(-c3cccs3)c2C#N)cc1OC`: the growth was 38%.

For `N#Cc1cnc2ccc(-c3cnc4n[nH]nc4c3)cc2c1N1CCc2cc(F)c(Cl)cc21`, the growth is 3.78% (active).
